Data taken from PubChem BioAssay AID2018 (Sanford-Burnham Center for Chemical Genomics, 2009).
Among all 1,200 compounds or so, about 600 (50%) were called active. So high a share suggests a set chosen from earlier hits. The list shows a part of the results. Entries with a potency or affinity are not part of this list. Values without a mark were called inactive. Rule as the data show it: active = inhibition above about 42%; inactive = the rest.

Biological target: SUMO-conjugating enzyme UBC9 (Homo sapiens) (UniProt P63279)
Sequence (P63279 whole entry, looked up): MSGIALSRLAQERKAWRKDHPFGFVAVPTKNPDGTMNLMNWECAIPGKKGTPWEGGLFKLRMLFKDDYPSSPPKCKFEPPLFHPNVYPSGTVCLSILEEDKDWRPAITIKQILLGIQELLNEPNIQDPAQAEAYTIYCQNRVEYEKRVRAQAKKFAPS
Assay: blockers of UBC9-mediated SUMO conjugation – biochemical, AlphaScreen, SUMOylation inhibitor project, confirmation (AID 2018)
Conditions: AlphaScreen in vitro SUMOylation assay; at 35 µM; stronger effect = higher value

Compound | inhibition
O=C1C=C(N(CCO)Cc2ccccc2)c2ccccc2C1=O | 101% (active)
COc1ccc(NCc2cc3ccccc3[nH]c2=O)cc1 | 46.4% (active)
Cc1[nH][nH]c(=O)c1C(c1c(C)[nH][nH]c1=O)c1cn(C)c2ccccc12 | 102% (active)
O=C(CNc1cccc2ccccc12)N/N=C/c1ccc(OC(=O)/C=C/c2ccco2)cc1 | 3.4%
Cc1[nH]n(-c2ccccc2)c(=O)c1/C=N/N(C)c1ccccc1 | 73% (active)
NS(=O)(=O)c1ccc(-c2ccc(/C=C3\NC(=S)NC3=O)o2)cc1 | 70.9% (active)
Cc1oc2c(c1C(=O)O)C(=O)c1ccccc1C2=O | 86.7% (active)
COc1cc2c(C#N)c(N3CCN(C)CC3)nc(N)c2c(N)n1 | 21.5%
COc1ccc(C2=NN(C(=O)c3cccs3)C(c3ccccc3O)C2)cc1 (stereo not drawn) | 27.7%
Oc1ccc(C=Nc2cccc3ccccc23)c(O)c1 | 42.8% (active)
CCCNC(=O)c1ccc2c(=O)c(O)c(-c3ccsc3)[nH]c2c1 | 16.3%
COCCNC(=O)c1c(N)n(CCCn2ccnc2)c2nc3ccccc3nc12 | 5.2%
CC(C)N(C(=O)Nc1ccc2nccnc2c1)C(C)C | 44.2% (active)
Cc1ccc(-n2c(SCC(=O)N/N=C/c3ccccc3C(=O)O)nnc2-c2ccc(Cl)cc2)cc1 | 3.5%
Nc1c(C(=O)Nc2ccc(F)cc2)sc2nc(-c3ccco3)ccc12 | 35.1%
O=C(Nc1ccccc1)Nc1ccno1 | -7.1%
Fc1ccc(NC(=S)Nc2cccc3ccccc23)cc1 | -2.8%
COC(=O)c1scc(C)c1NC(=O)C(Cl)c1ccccc1 (stereo not drawn) | -8.2%
O=C1CC(c2ccco2)CC(O)=C1C=Nc1cc(Cl)ccc1Cl (stereo not drawn) | 17.2%
COCCNC(=O)c1c(N)n(CCC2=CCCCC2)c2nc3ccccc3nc12 | 4.1%
O=C(CNc1cccc2ccccc12)N/N=C/c1ccc([N+](=O)[O-])o1 | 37.5%
CCc1cc2c(=O)nc3n(c2s1)Cc1ccccc1/C3=C(/O)c1cccc([N+](=O)[O-])c1 | 16.9%
Fc1ccc(NC(=S)Nc2cccc3ccccc23)cc1F | -4.6%
Cc1cc(C)c(S(=O)(=O)/N=C2/C=C(SCC(=O)O)C(=O)c3ccccc32)cc1C | 95.8% (active)
O=C1OC(Nc2ccc3ncccc3c2)c2ccccc21 (stereo not drawn) | 2.1%

Compound | inhibition
COc1cccc(C(=O)Nc2cccc(C(=O)NC3=NN(c4c(Cl)cc(Cl)cc4Cl)C(=O)C3)c2)c1 | 101% (active)
Cc1[nH][nH]c(=O)c1C(c1ccc(-c2ccc(Cl)c(Cl)c2)o1)c1c(C)[nH][nH]c1=O | 45.9% (active)
N#CC1=C(N)N2C(=C(C#N)C1c1ccc(Br)cc1)Nc1ccccc12 (stereo not drawn) | 20.4%
COc1ccc(NC(=S)Nc2ccc3nsnc3c2)cc1 | 101% (active)
S=c1[nH]nc(-c2cc(-c3ccco3)[nH]n2)n1-c1cccc2ccccc12 | 46.9% (active)
COc1ccc2c(c1)Cc1sc(NC(=O)c3cccs3)nc1-2 | 51.9% (active)
Cc1ccc(C)n1-c1nccc(-c2cccs2)n1 | 21.2%
Cc1cccc(NC(=S)Nc2cccc3ccccc23)c1 | 19%
CN(C(=S)Nc1cccnc1)c1ccc(O)cc1 | 19.3%
CCCC(=O)NC(=S)Nc1cccc2c(O)cccc12 | 10.1%
O=C1C=C(N2CCOCC2)c2ccccc2C1=O | 102% (active)
C[n+]1cccc2c(Br)ccc([O-])c21 | 102% (active)
Oc1ccc(N=Cc2c(O)ccc3ccccc23)cc1 | 21.9%
Cc1ccc(S(=O)(=O)N2CCCCC2)cc1NC(=O)COC(=O)c1c(F)cccc1F | -6.2%
Cc1ccc(C(=O)NC(C)c2nc3ccccc3n2CC(=O)Nc2c(C)cc(C)cc2C)cc1 (stereo not drawn) | 5.3%
COc1cc(/C=N/NC(=O)c2cc(-c3ccco3)nc3ccccc23)cc(OC)c1O | 55.1% (active)
COCCn1nnnc1C(c1cc2ccc(OC)cc2[nH]c1=O)N1CCc2ccccc2C1 (stereo not drawn) | 4.8%
O=C(N/N=C/c1cc(Cl)cc([N+](=O)[O-])c1O)c1ccccc1NS(=O)(=O)c1cccs1 | 101% (active)
O=C(NC(=S)Nc1c(Cl)ccc2nsnc12)c1ccco1 | 19.5%
Cc1[nH][nH]c(=O)c1C(c1c(C)[nH][nH]c1=O)c1cn(Cc2ccc(F)cc2)c2ccccc12 | 50.9% (active)
Cc1ccc(S(=O)(=O)NNC(=O)Nc2cccc3ccccc23)cc1 | 9.6%
Brc1ccc(OCCN2CCOCC2)cc1 | 13.4%
CC(=O)c1ccc(NC(=S)Nc2cccc3ccccc23)cc1 | 7.1%
COc1ccc2c(c1)c(=O)oc1c(C)c(OCc3ccc(C(=O)O)cc3)ccc12 | 65.5% (active)
CCOC(=O)c1c(-c2ccccc2)oc2ccc(OC(C)C(=O)O)cc12 (stereo not drawn) | -14%

Compound | inhibition
COc1ccc(C=Nc2cccc3ncccc23)cc1 | 16.5%
CC(=O)NC1C(=O)N(CCN2CCOCC2)c2ccc(Br)cc21 (stereo not drawn) | 99% (active)
O=C1CC(c2ccco2)CC(O)=C1C=Nc1cc(Cl)ccc1O (stereo not drawn) | 54.5% (active)
O=[N+]([O-])c1cc(C=Nc2cccc3c(O)cccc23)ccc1Cl | 33.8%
COc1ccc(NC(=O)N2c3ccc(OC)cc3C(C)=CC2(C)C)cc1 | 28.1%
CC1CCN(Cc2cc(=O)oc3cc(O)c(Cl)cc23)CC1 | -10.6%
CC(C)Cn1c(N)c(C(=O)NCC2CCCO2)c2nc3ccccc3nc21 (stereo not drawn) | 0%
Oc1cccc2c(NC(=S)Nc3ccc(SC(F)F)cc3)cccc12 | 36.5%
COc1ccc(S(=O)(=O)Nc2ccc(O)c3ccccc23)cc1 | 48.3% (active)
S=c1[nH]nc(-c2cc(-c3ccccc3)n[nH]2)n1/N=C/c1ccc(Cl)c(Cl)c1 | 12.5%
O=C(CN1C(=O)CSC1=O)Nc1ccc(C(=O)O)cc1 | -7.6%
COc1c(C)oc2cc(O)ccc2c1=O | 3.3%
CCOCCCN1CN(Cc2ccco2)CNC1=S | 4.1%
COc1cc(CNc2ccc(O)cc2)cc(Br)c1OCc1ccccc1 | 89.1% (active)
COc1ccc(Br)cc1CNc1ccc(O)cc1 | 63.1% (active)
Cn1c(=O)n(C)c2cc(S(=O)(=O)NCCO)ccc21 | 13.1%
CCC(C)(C)n1nnnc1CN(Cc1cc2cc(OC)c(OC)cc2[nH]c1=O)C1CCCC1 | 2.2%
CC(=O)Nc1ccc(-c2nc3ccc(NC(C)=O)cc3o2)cc1 | 25.1%
O=[N+]([O-])c1c(NCCO)cc(N2CCCCCC2)c2nonc12 | 6%
O=C(Nc1ccc2nsnc2c1)N1CCCCC1 | 2.3%
CCN(CC)C(=O)C1CCCN(C(=O)Nc2ccc3nsnc3c2)C1 (stereo not drawn) | -9%
Cc1c(C(=O)O)cccc1-c1ccc(/C=C2\SC(=O)NC2=O)o1 | 48.8% (active)
COc1ccc(NC(=S)Nc2ccc3nccnc3c2)cc1 | 8.4%
CC1=NN(c2ccccc2)C(=O)/C1=C/c1cccs1 | 40.6%
CCOC(=O)C1=C(C)NC(=O)CC1c1cc2c(cc1[N+](=O)[O-])OCO2 (stereo not drawn) | 14.6%

Compound | inhibition
COc1ccc2cc3c(N)nn(C(=O)Cc4ccc(Cl)cc4)c3nc2c1 | 19.7%
CSc1nnc(SCc2nc3sc(C(=O)O)c(C)c3c(=O)[nH]2)s1 | 89.8% (active)
CCOc1cc(/C=C2/C(=O)N(c3ccccc3)N=C2C)ccc1OC(=O)c1ccco1 | 73.7% (active)
Cc1cccn2c(=O)c3cc(C(=O)NC4CCCCCC4)sc3nc12 | 33.8%
COC1=C(Nc2ccc(O)cc2)C(=O)c2ccccc2C1=O | 74.4% (active)
O=C(O)CSc1cc(C(=O)c2cc(F)ccc2O)cn2c(=O)c3c(-c4ccccc4)csc3nc12 | 95.3% (active)
CCOc1ccc2c(c1)C(NC(C)=O)C(=O)N2CCN1CCOCC1 (stereo not drawn) | 95.9% (active)
CCOc1cc(CNc2cccc3ccccc23)cc(Br)c1OCC(=O)NC(C)(C)C | -1.9%
Oc1cccc(C=NCc2ccccc2)c1O | 51.5% (active)
COc1ccc(C(c2c(C)[nH]n(-c3ccccc3)c2=O)c2c(C)[nH]n(-c3ccccc3)c2=O)cc1OC | 101% (active)
COc1ccc(-n2c3nc4ccccc4nc3c3c(=N)oc(C)nc32)cc1 | 64% (active)
Cc1cc(-c2csc(N)n2)c(C)n1Cc1ccco1 | 21.9%
O=C(CSc1ccc(Br)c2cccc(Cl)c12)Nc1ccc(S(=O)(=O)Nc2nccs2)cc1 | 101% (active)
N#Cc1c(N)n(CCNC(=O)c2ccccc2)c2nc3ccccc3nc12 | 29.4%
Cc1ccc(N2CSC3=C(C#N)C(c4cccs4)CC(=O)N3C2)cc1 (stereo not drawn) | 38.3%
COc1ccc2oc(=O)c(/C(C)=N/NC(=O)c3ccncc3)cc2c1 | 7.3%
Cc1ccc(-n2c(-c3cc(-c4ccco4)[nH]n3)n[nH]c2=S)c(Br)c1 | 57% (active)
N#CC(C(=O)NC1CC1)c1nc2ccccc2nc1N1CCCC1 (stereo not drawn) | 29%
O=[N+]([O-])c1c(NCc2ccccc2)cc(N2CCc3ccccc3C2)c2nonc12 | 38.5%
CCOc1ccc(NC(=S)Nc2cccc3ccccc23)cc1 | 4.4%
Cc1nc2ccccc2c(=O)n1/N=C/c1ccc(O)c(O)c1O | 81.7% (active)
Oc1ccc(/C=N/Nc2cc(N3CCCC3)nc(N3CCCC3)n2)cc1O | 102% (active)
S=C(Nc1ccc2nsnc2c1)NC1CCCCC1 | 95.3% (active)
